From PubChem BioAssay (EPA / NIEHS)
Values joined by “and” are separate entries in the source; they are usually repeats but may differ in a detail not shown here. Identical values can stand only once. More than one record can exist for a structure, and the calls need not agree. Active and inactive are the calls of the source. The calls were made as follows: active = hit-call score of the fitted dose curve at least 0.9, where 1 is the maximum; inconclusive = response in the unintended direction; inactive = score below 0.9.

system: rat CYP2B1, gene 24300; assay: NVS_ADME_rCYP2B1: NovaScreen (NVS) CYP450-related Enzyme Activity (ADME) Assay for rat CYP2B1 (AID 2283117)
Protocol: NVS_ADME_rCYP2B1 is a biochemical, single-readout assay that uses extracted gene-proteins in a cell-free assay. Measurements were taken 0.75 hour after chemical dosing in a 96-well plate.NVS_ADME_rCYP2B1 is one of one assay component(s) measured or calculated from the NVS_ADME_rCYP2B1 assay. It is designed to make measurements of enzyme activity, a form of enzyme reporter, as detected with fluorescence intensity signals by Fluorescence technology.Data from the assay component NVS_ADME_rCYP2B1 was analyzed into 1 assay endpoint. This assay endpoint, NVS_ADME_rCYP2B1, was analyzed in the positive analysis fitting direction relative to Acetonitrile as the negative control and baseline of activity. Using a type of enzyme reporter, loss-of-signal activity can be used to understand changes in the enzymatic activity as they relate to the gene Cyp2b1. Furthermore, this assay endpoint can be referred to as a primary readout, because this assay has produced multiple assay endpoints where this one serves a enzymatic activity function. To generalize the intended target to other relatable targets, this assay endpoint is annotated to the cyp intended target family, where the subfamily is xenobiotic metabolism.
Binding assays used specific radioligands (tritiated, iodinated) with non-radioactive competitive displacement ligands in agonist or antagonist protocols (as indicated) and various reference compounds and inhibitors to titrate specific binding to receptors and transporters. Most enzyme assays (CYPs, kinases, phosphatases, proteases, HDACs) used recombinant protein and specific substrates (fluorescence mostly, some colorimetric and radioactive) and inhibitors, followed by a biochemical separation of substrate and product. All assays for the biochemical HTS were initially run in duplicate at a single concentration (10 uM for CYP450 assays and 25 uM for all others). Assay-chemical combinations meeting a pre-defined threshold (e.g., 30% inhibition and other criteria defined below) were then run in singleton concentration-response format with maximum concentration of 20 uM for CYPs and 50 uM for all others. Each assay was run with positive and negative controls, and concurrent controls on every plate. The follow-up (secondary) screen tested active chemical-pairs in concentration series, as well as a few additional assays not tested in the primary screen, some selected negative inactives, and several cases re-run in the concentration series for confirmatory purposes.

| Compound | AC50 | outcome |
| --- | --- | --- |
| OC(c1ccc(Cl)cc1)(c1cncnc1)c1ccccc1Cl (centres undefined) | 1.17 µM (active) | – |
| CCOC(=O)CC(SP(=S)(OC)OC)C(=O)OCC (centres undefined) | 3.83 µM (active) | – |
| CCCN(CCC)c1c([N+](=O)[O-])cc(S(N)(=O)=O)cc1[N+](=O)[O-] | 7.63 µM (active) | – |
| O=C(Nc1ccccc1)Nc1ccnc(Cl)c1 | 6.41 µM (active) | – |
| CN(C)C(=S)SSC(=S)N(C)C | 2.11 µM (active) | – |
| CCCCOC(=O)c1ccccc1C(=O)OCCCC | 2.31 µM (active) | inactive |
| CCCC1COC(Cn2cncn2)(c2ccc(Cl)cc2Cl)O1 (centres undefined) | 799 nM (active) and 409 nM (active) | – |
| CCON=C(CC)C1=C(O)CC(c2c(C)cc(C)cc2C)CC1=O (centres undefined) | – | inactive |
| CCOP(=S)(OCC)SCn1c(=O)oc2cc(Cl)ccc21 | 0.708 µM (active) | – |
| CC1COC(Cn2cncn2)(c2ccc(Oc3ccc(Cl)cc3)cc2Cl)O1 (centres undefined) | 0.552 µM (active) | – |
| N#CC(CCc1ccc(Cl)cc1)(Cn1cncn1)c1ccccc1 (centres undefined) | 0.0692 µM (active) | – |
| COc1ccc(C(c2ccc(OC)cc2)C(Cl)(Cl)Cl)cc1 | – | inactive |
| CCNc1nc(Cl)nc(NC(C)C)n1 | – | inactive |
